Measurements: PubChem BioAssay AID1159580 (chemical genetic matrix, 2015)
Hit rate of the full screen: of about 5,500 compounds, about 2,000 (36%) were called active. Roughly 18% stayed inconclusive and do not appear here. Cut-off read from the data, not from the text of the source: active = normalized growth mostly below about 0.91 (no sharp cut-off); inconclusive = no clear call, values can overlap the other calls; inactive = mostly above about 0.92. This is one part of the list.

Assay: chemical genetic growth profiling, strain panel (AID 1159580);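 note: tested at 20 µM; growth read once vehicle control cultures reached saturation at 30 °C; 1 = growth at the plate median or of vehicle wells; lower values mean less growth of the strain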
Conditions: S. cerevisiae deletion strains, growth OD
[1] = locus YAL013W, strain DEP1, active compounds read low
[2] = locus YBR229C, strain ROT2, active compounds read low
[3] = locus YDL101C, strain DUN1, active compounds read low
[4] = locus YGR078C, strain PAC10, active compounds read low
[5] = locus YJL187C, strain SWE1, active compounds read low
[6] = locus YJR043C, strain POL32, active compounds read low
[7] = locus YJR075W, strain HOC1, active compounds read low
[8] = locus YKL190W, strain CNB1, active compounds read low
[9] = locus YLR039C, strain RIC1, active compounds read low
[10] = locus YLR262C, strain YPT6, active compounds read low
[11] = locus YMR263W, strain SAP30, active compounds read low
[12] = locus YNL153C, strain GIM3, active compounds read low
[13] = locus YNL322C, strain KRE1, active compounds read low
[14] = locus YPL055C, strain LGE1, active compounds read low
[15] = locus YPL241C, strain CIN2, active compounds read low

Measured: normalized growth

CC1(C)C(O)CC(=O)C2(C)C1CC(O)C1(C)C2CCC2(C)C(c3ccoc3)OC(=O)C3OC321 (stereo unspecified)
inactive: [1] 1 | locus YAL021C, strain ccr4, active compounds read low 0.99 | locus YAL026C, strain drs2, active compounds read low 1.02 | locus YAL030W, strain snc1, active compounds read low 1 | locus YBL061C, strain skt5, active compounds read low 1 | locus YBR009C, strain hhf1, active compounds read low 0.999 | locus YBR021W, strain FUR4, active compounds read low 0.931 | locus YBR023C, strain chs3, active compounds read low 0.99 | locus YBR171W, strain sec66, active compounds read low 0.995 | [2] 1 | locus YBR231C, strain swc5, active compounds read low 0.999 | locus YBR279W, strain paf1, active compounds read low 0.997 | locus YCL011C, strain gbp2, active compounds read low 1 | locus YCL016C, strain dcc1, active compounds read low 1.01 | locus YCL029C, strain bik1, active compounds read low 1 | locus YCL061C, strain MRC1, active compounds read low 0.993 | locus YCL069W, strain vba3, active compounds read low 1.03 | locus YCR088W, strain abp1, active compounds read low 0.989 | locus YDL005C, strain med2, active compounds read low 0.99 | locus YDL035C, strain GPR1, active compounds read low 0.989 | locus YDL040C, strain nat1, active compounds read low 0.997 | locus YDL074C, strain BRE1, active compounds read low 0.976 | [3] 1.01 | locus YDL185W, strain tfp1, active compounds read low 1.02 | locus YDL192W, strain arf1, active compounds read low 0.988 | locus YDR001C, strain nth1, active compounds read low 0.999 | locus YDR069C, strain doa4, active compounds read low 1 | locus YDR101C, strain arx1, active compounds read low 1 | locus YDR137W, strain rgp1, active compounds read low 0.997 | locus YDR159W, strain sac3, active compounds read low 0.973 | locus YDR162C, strain NBP2, active compounds read low 1 | locus YDR195W, strain ref2 0.939 | locus YDR297W, strain sur2, active compounds read low 0.985 | locus YDR318W, strain mcm21, active compounds read low 1 | locus YDR334W, strain swr1, active compounds read low 0.998 | locus YDR335W, strain msn5, active compounds read low 1 | locus YDR388W, active compounds read low 1.01 | locus YDR392W, strain spt3, active compounds read low 0.989 | locus YDR502C, strain sam2, active compounds read low 1.02 | locus YEL003W, strain gim4, active compounds read low 0.997 | locus YEL037C, strain rad23, active compounds read low 1.02 | locus YEL061C, strain CIN8 (second series), active compounds read low 0.995 | locus YER015W, strain faa2, active compounds read low 1 | locus YER016W, strain bim1, active compounds read low 1 | locus YER110C, active compounds read low 1.01 | locus YER111C, strain swi4, active compounds read low 0.99 | locus YER155C, strain BEM2 (second series), active compounds read low 0.998 | locus YER155C, strain BEM2, active compounds read low 1 | locus YER167W, strain BCK2, active compounds read low 0.998 | locus YFR010W, strain ubp6, active compounds read low 1.01 | locus YGL078C, strain dbp3, active compounds read low 1.03 | locus YGL086W, strain mad1, active compounds read low 1 | locus YGL167C, strain pmr1, active compounds read low 1.01 | locus YGL173C, strain kem1, active compounds read low 0.994 | locus YGL227W, strain vid30, active compounds read low 0.986 | locus YGL240W, strain doc1, active compounds read low 0.973 | locus YGL248W, strain PDE1, active compounds read low 1 | locus YGL253W, strain hxk2, active compounds read low 1 | [4] 1.01 | locus YGR135W, strain pre9, active compounds read low 1.03 | locus YGR229C, strain SMI1, active compounds read low 1.12 | locus YGR252W, strain gcn5, active compounds read low 0.986 | locus YHR013C, strain ard1, active compounds read low 0.996 | locus YHR027C, strain rpn1, active compounds read low 0.987 | locus YHR079C, strain IRE1 (second series), active compounds read low 1.01 | locus YHR094C, strain hxt1, active compounds read low 1.01 | locus YHR129C, strain ARP1, active compounds read low 0.999 | locus YHR142W, strain chs7, active compounds read low 1.02 | locus YHR200W, strain rpn10, active compounds read low 1 | locus YIL066C, strain RNR3, active compounds read low 0.995 | locus YIL073C, strain SPO22, active compounds read low 1.05 | locus YIL125W, strain kgd1, active compounds read low 1 | locus YIR030C, strain dcg1, active compounds read low 1.01 | locus YJL092W, strain hpr5, active compounds read low 1.01 | locus YJL095W, strain BCK1 (second series), active compounds read low 1.02 | locus YJL095W, strain BCK1, active compounds read low 1.01 | locus YJL115W, strain asf1, active compounds read low 0.993 | locus YJL129C, strain trk1, active compounds read low 0.978 | locus YJL134W, strain LCB3, active compounds read low 1.01 | locus YJL154C, strain vps35, active compounds read low 1 | locus YJL164C, strain tpk1, active compounds read low 1.02 | locus YJL166W, strain qcr8, active compounds read low 0.994 | locus YJL168C, strain set2, active compounds read low 1.01 | locus YJL187C, strain SWE1 (second series), active compounds read low 1.02 | [5] 0.996 | [6] 0.987 | [7] 0.997 | locus YKL009W, strain mrt4, active compounds read low 0.977 | locus YKL068W, active compounds read low 1.01 | locus YKL085W, strain MDH1 (second series), active compounds read low 1 | locus YKL085W, strain MDH1, active compounds read low 1 | locus YKL160W, strain elf1, active compounds read low 1.01 | [8] 1 | locus YKR001C, strain vps1, active compounds read low 0.993 | locus YKR026C, strain gcn3, active compounds read low 0.992 | locus YKR091W, strain srl3, active compounds read low 1 | locus YLL001W, strain dnm1, active compounds read low 1.01 | locus YLL026W, active compounds read low 0.997 | locus YLL041C, strain sdh2, active compounds read low 0.997 | locus YLR027C, strain aat2, active compounds read low 0.984 | [9] 0.95 | locus YLR058C, strain SHM2, active compounds read low 1.01 | locus YLR102C, strain apc9, active compounds read low 1.02 | locus YLR221C, strain rsa3, active compounds read low 0.991 | locus YLR258W, strain gsy2, active compounds read low 1.01 | locus YLR262C, strain YPT6 (second series), active compounds read low 0.998 | [10] 1 | locus YLR268W, strain sec22, active compounds read low 1.01 | locus YLR320W, strain mms22, active compounds read low 1 | locus YLR342W, strain FKS1, active compounds read low 0.984 | locus YLR357W, strain rsc2, active compounds read low 0.99 | locus YLR370C, strain arc18, active compounds read low 1.01 | locus YLR371W, strain rom2, active compounds read low 0.984 | locus YLR384C, strain iki3, active compounds read low 0.999 | locus YLR418C, strain cdc73, active compounds read low 1 | locus YML016C, strain PPZ1, active compounds read low 0.999 | locus YML032C, strain rad52, active compounds read low 1 | locus YML120C, strain ndi1, active compounds read low 1.01 | locus YML124C, strain tub3, active compounds read low 1.01 | locus YMR058W, strain fet3, active compounds read low 1.01 | locus YMR078C, strain ctf18, active compounds read low 1.01 | locus YMR125W, strain sto1, active compounds read low 0.992 | locus YMR129W, active compounds read low 1.01 | locus YMR205C, strain PFK2, active compounds read low 0.982 | locus YMR223W, strain ubp8, active compounds read low 1.01 | locus YMR231W, strain pep5, active compounds read low 1 | [11] 1.02 | locus YMR307W, strain GAS1, active compounds read low 0.975 | locus YNL067W, strain RPL9B, active compounds read low 1.04 | locus YNL071W, strain lat1, active compounds read low 0.996 | locus YNL128W, strain TEP1, active compounds read low 1.02 | [12] 1.03 | locus YNL209W, strain ssb2, active compounds read low 0.995 | locus YNL233W, strain BNI4, active compounds read low 1 | locus YNL248C, strain rpa49, active compounds read low 0.99 | locus YNL250W, strain rad50, active compounds read low 1.02 | locus YNL271C, strain bni1, active compounds read low 1.01 | locus YNL298W, strain CLA4, active compounds read low 1.02 | locus YNL307C, strain MCK1, active compounds read low 1.01 | locus YNL322C, strain KRE1 (second series), active compounds read low 0.998 | [13] 1.01 | locus YNR049C, strain mso1, active compounds read low 0.997 | locus YNR052C, strain pop2, active compounds read low 1.02 | locus YOL012C, strain htz1 0.761 | locus YOL147C, strain pex11, active compounds read low 1.01 | locus YOR001W, strain rrp6, active compounds read low 0.984 | locus YOR061W, strain CKA2, active compounds read low 1.01 | locus YOR069W, strain VPS5, active compounds read low 1.01 | locus YOR070C, strain gyp1, active compounds read low 0.993 | locus YOR080W, strain dia2, active compounds read low 0.997 | locus YOR083W, strain WHI5, active compounds read low 1.01 | locus YOR106W, strain vam3, active compounds read low 1.02 | locus YOR136W, strain idh2, active compounds read low 1.01 | locus YOR144C, strain elg1, active compounds read low 1.01 | locus YOR184W, strain ser1, active compounds read low 1.01 | locus YOR265W, strain rbl2, active compounds read low 1.01 | locus YOR270C, strain vph1, active compounds read low 1.03 | locus YOR290C, strain snf2, active compounds read low 1.02 | locus YOR316C, strain cot1, active compounds read low 1.01 | locus YPL051W, strain arl3, active compounds read low 1.01 | [14] 0.989 | locus YPL078C, strain atp4, active compounds read low 1.01 | locus YPL106C, strain sse1, active compounds read low 0.988 | locus YPL240C, strain hsp82, active compounds read low 1.01 | [15] 1.01 | locus YPR119W, strain clb2, active compounds read low 1 | locus YPR141C, strain kar3, active compounds read low 1.01 | locus YPR163C, strain tif3, active compounds read low 1.01 | locus YPR167C, strain met16, active compounds read low 1.01 | strain wtn01, active compounds read low 0.997

CN1c2ccccc2C(=O)/C(=N/Nc2ccccc2F)S1(=O)=O
inactive: [1] 1 | [2] 1.02 | [3] 1.02 | locus YDR150W, strain NUM1, active compounds read low 1.04 | locus YEL061C, strain CIN8, active compounds read low 1.01 | [4] 1.02 | locus YHR030C, strain SLT2, active compounds read low 0.991 | locus YHR087W, strain rtc3, active compounds read low 1.01 | [5] 0.997 | [6] 1.01 | [7] 1.02 | [8] 1 | [9] 0.999 | locus YLR058C, strain SHM2 (second series), active compounds read low 1.02 | locus YLR085C, strain ARP6, active compounds read low 0.965 | [10] 1.01 | locus YML094W, strain GIM5, active compounds read low 0.995 | locus YMR219W, strain ESC1, active compounds read low 1.01 | [11] 1.01 | [12] 1.02 | locus YNL298W, strain CLA4 (second series), active compounds read low 0.995 | [13] 1.01 | locus YNR030W, strain Alg12, active compounds read low 0.997 | [14] 1.03 | [15] 0.993 | locus YPR135W, strain CTF4, active compounds read low 1.06
